Inhibition data for 27 molecules are collected here from PubChem BioAssay AID652257 (The Scripps Research Institute Molecular Screening Center, 2013).

About 4,800 (1.3%) of roughly 370,000 compounds were called active. Shown is part of a subset that was picked to be rich in actives. Values without a mark were called inactive.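 How the source made its calls: active means inhibition above about 21% made by adding two undisclosed values (limit read from the data); inactive means the rest.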

The target in this assay is Protein arginine N-methyltransferase 1 (Homo sapiens) (UniProt Q99873). The experiment in a line: human PRMT1 activity-probe blockers – biochemical, fluorescence polarization, primary screen (AID 652257). The note with it: recombinant PRMT1, activity-based probe fluorescence polarization; at 2.79 µM; active compounds read high. On the technique in general: Fluorescence polarisation rises when a labelled molecule tumbles more slowly, as on binding a larger partner.
Protein arginine N-methyltransferase 1 (Homo sapiens), sequence (Q99873 whole entry, looked up): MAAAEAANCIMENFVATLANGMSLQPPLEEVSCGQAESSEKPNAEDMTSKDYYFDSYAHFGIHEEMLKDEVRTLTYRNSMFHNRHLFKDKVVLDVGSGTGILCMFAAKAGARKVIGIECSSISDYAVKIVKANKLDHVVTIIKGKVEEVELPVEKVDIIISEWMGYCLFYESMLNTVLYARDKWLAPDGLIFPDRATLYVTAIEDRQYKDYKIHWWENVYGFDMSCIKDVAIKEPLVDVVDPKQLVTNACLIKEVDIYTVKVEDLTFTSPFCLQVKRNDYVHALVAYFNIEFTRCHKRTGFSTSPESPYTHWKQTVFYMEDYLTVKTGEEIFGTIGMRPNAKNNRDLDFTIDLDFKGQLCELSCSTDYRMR
Turning to `Cc1cccc(N2CCN(C(=O)c3cc4c(=O)[nH]c5ccccc5c4n3C)CC2)c1C`, the inhibition (usually the change of the read-out against control, counted positive when it falls) is -1.76%. Regarding `COc1ccc(C2CC(=O)n3c(nc4ccccc43)S2)cc1OC` (configuration not stated), the inhibition was 0.28%. With `O=C(NC1CCCC1)C1CSCCS(=O)(=O)N1Cc1ccccc1` (configuration not stated), the inhibition was -0.44%. For `O=C(CCSc1ccccc1)NCCSc1ccccn1`, the inhibition was -0.03%. For `Clc1cccc(-c2nc3nc4ccccc4nc3n2Cc2ccco2)c1`, the inhibition is 34.2% (active). Take `CC1=C(C)CC2C(=O)N(c3cccc4ccccc34)C(=O)C2C1` (configuration not stated): the inhibition is 42% (active). Next, `CCOc1cc(/C=N/n2cnnc2)c(Br)cc1O`: 4.53%; `CC(=O)c1cc(-c2ccc3ccccc3c2)c(=O)n2c1CCC2`: 0.08%; `O=C(NC(=S)N1CCN(Cc2ccccc2)CC1)c1ccccc1`: 0.22%. The value for `CCOc1ccc(C(=O)CCN2CCOCC2)cc1` was 21.4% (active); that for `Fc1ccc2nc(COCc3nc4ccc(F)cc4[nH]3)[nH]c2c1` was -1.38%.

Consider `c1cncc(CNc2ccnc(-c3ccc4c(c3)OCO4)n2)c1`, for which the inhibition is -4.36%.

On to `COc1cc(C(=O)Nc2cc(C(F)(F)F)ccc2N2CCOCC2)ccc1O`, for which the inhibition was -2.71%.

On to `COc1ccc(CN2C/C(=C/c3ccccc3)N3C(=O)C[C@@H](c4ccccc4)N=C23)c(OC)c1`, for which the inhibition is 0.52%. The value for `COc1cccc(N(C)C(=O)[C@@H](C)[C@@H](O)c2ccc3ccccc3c2)c1` was -1.81%. The value for `CN(CCOc1ccccc1)Cc1nc2cc(Cl)ccc2c(=O)[nH]1` was 2.3%; that for `Oc1ccc(/C=C/c2c(F)cccc2F)c2cccnc12` was -1.47%. Turning to `COc1ccc(CNS(=O)(=O)c2ccc(NC(=O)N3CCCCC3)cc2)cc1`, the inhibition was -0.17%. For `C=C(C)C#CC(Cc1ccccc1)N(CC1CC1)/C(N)=N/C(=O)OCc1ccccc1` (configuration not stated), the inhibition was -3.31%. With `CC(=NNC(=S)N1CCCCCC1)c1ccccn1`, the inhibition is 25.4% (active).

On to `COC(=O)C(C(=O)OC)c1ccccc1NS(=O)(=O)c1cccc2ccccc12`, for which the inhibition was -4.23%.

With `N#CCOc1ccc(C2=NO[C@@H]3[C@@H]4C[C@@H]([C@H]5C(=O)N(c6ccc7c(c6)OCO7)C(=O)[C@@H]45)[C@H]23)cc1`, the inhibition was -0.79%. The value for `CN1C(=O)c2cc(NS(C)(=O)=O)ccc2OC[C@@H]2O[C@@H](CC(=O)NCc3ccc(-c4ccccc4)cc3)CC[C@H]21` was -3.76%; that for `O=C(/C=C/c1cn(-c2ccccc2)nc1-c1ccc2c(c1)OCCO2)NCCCN1CCOCC1` was 3.18%; that for `C#CCNC(=O)C[C@H]1C[C@@]2(C(=O)OC)C(=C[C@H](C(C)C)O[C@@H]2C2CC2)N(Cc2ccco2)C1=O` was -1.6%. Next, `CC(=O)N(O)CCCCCNC(=O)CCC(=O)N(O)CCCCCNC(=O)CCC(=O)N(O)CCCCCNC(=O)CCC(=O)O`: -4.14%; `CC(C)(C)NC(=O)CSC(=Nc1ccccc1F)NC#N`: 8.54%.
